Screens (PubChem BioAssay)
D2 PAM-1 = positive allosteric modulators of human D2 dopamine receptor | P14416 | DiscoveRx D2 beta-arrestin cells, luminescence, 90 min; 100% = 57 uM dopamine signal | potentiation, % (test concentration not listed) | 360,000 tested, 0.23% active | AID 624464; in the data active = potentiation above about 50%; inconclusive = mostly about 30% to 49%
Target sequence (P14416 whole entry, looked up): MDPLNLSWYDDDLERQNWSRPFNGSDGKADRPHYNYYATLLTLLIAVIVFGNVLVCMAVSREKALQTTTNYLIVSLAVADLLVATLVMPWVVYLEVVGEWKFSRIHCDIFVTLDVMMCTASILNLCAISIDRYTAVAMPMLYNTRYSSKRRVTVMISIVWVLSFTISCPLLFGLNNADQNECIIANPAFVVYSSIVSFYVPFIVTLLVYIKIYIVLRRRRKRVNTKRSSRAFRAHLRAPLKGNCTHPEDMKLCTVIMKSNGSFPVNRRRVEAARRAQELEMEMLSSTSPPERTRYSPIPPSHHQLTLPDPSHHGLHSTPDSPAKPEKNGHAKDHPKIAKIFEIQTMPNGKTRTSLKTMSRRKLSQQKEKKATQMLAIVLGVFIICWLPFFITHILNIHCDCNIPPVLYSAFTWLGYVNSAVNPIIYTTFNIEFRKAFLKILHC
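D2 cells co-treated with compound plus 50 nM dopamine (EC20) for 90 min at 37 deg C to detect potentiation. Beta-arrestin recruitment was read as enzyme-fragment luminescence after 1 h at ambient temperature. Full response was set by 57 uM dopamine.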
D2 PAM-2 = positive allosteric modulators of human D2 dopamine receptor; P14416; HEK293 T-REx D2, calcium flux, EC20 dopamine potentiation; potentiation, % at 10 µM; 340,000 tested, 0.34% active;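 active = potentiation over 3 SD above the plate norm, cut at about 30% in these data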
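Primary screen. Calcium kinetics in induced HEK293 T-REx D2 cells: compound pre-addition 180 s, EC20 dopamine, 180 s more.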
D2 ag-1 = activates the human D2 dopamine receptor; P14416; HEK293 T-REx D2 cells, calcium flux agonist mode; activation, % at 2 µM; 340,000 tested, 0.53% active; AID 485358;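 active = activation over 3 SD above normal in the single-dose calcium agonist read, cut at about 30% in these data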
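Tetracycline-induced HEK293 T-REx cells with force-coupled D2 receptor, plated overnight at 30 C, loaded with no-wash calcium dye. After a 10 s baseline, compound was pin-added and calcium flux read kinetically for 180 s; calcium rises flagged agonists.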
D2 antagonist = antagonizes the human D2 dopamine receptor. 340,000 tested, 2% active. HEK293 TREx D2 cells, calcium flux, dopamine EC80. inhibition, % at 10 µM; in the data active = inhibition above about 30%; inactive = below that, where a call was filed
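Overnight-induced (tetracycline, 30 C) HEK293 T-REx cells carrying force-coupled D2 receive a no-wash calcium dye, then compound, then EC80 dopamine at 180 s; signals are read kinetically throughout.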
D2 ag-2 = activates the human D2 dopamine receptor; 360,000 tested, 0.084% active; P14416; DiscoveRx PathHunter D2 beta-arrestin, luminescence, 90 min; 100% = 57 uM dopamine signal; activation, % (test concentration not listed); in the data active = activation above about 40%; inconclusive = between about 15% and that limit
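DiscoveRx PathHunter D2 beta-arrestin cells (2,100/well) attached overnight, then compound-stimulated 90 min at 37 C in HBSS/10 mM HEPES/0.1% Tween-20 buffer; beta-galactosidase complementation read by luminescence after 1 h at ambient temperature. Dopamine 57 uM final (EC100) as control.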
Hits are given with their value; . = inactive; ? = inconclusive; / = not tested or not shown. An excerpt weighted towards active compounds, which were near 2.4% of everything screened.

SMILES	D2 PAM-1	D2 PAM-2	D2 ag-1	D2 antagonist	D2 ag-2
Cc1cc(C)cc(NC(=O)C/C(N)=N/O)c1	.	.	.	71	.
CC(C)CCNC(=O)CCn1c(=S)oc2ccccc21	.	44.2	.	.	.
Cc1c(CC(=O)NC(C)C)c(=O)oc2cc3c(cc12)CCC(C)(C)O3	.	.	.	.	.
CCN(CC)C(=O)c1ccc(C)c(Br)c1	.	.	.	31	.
COc1ccc(NC2=CC(=O)CC(c3ccccc3)C2)c(OC)c1 (stereo unspecified)	.	.	.	31	.
Cc1c(C(=O)Nc2cccc(C(F)(F)F)c2)oc2ccc(S(=O)(=O)N(C)C3CCCCC3)cc12	/	.	.	/	/
Cc1cc(C)nc(NC(=S)Nc2cccc(F)c2)c1	.	.	.	.	.
O=c1onc(-c2ccccc2Cl)n1-c1ccccc1Cl	58.2	/	/	/	40.5
COCCCn1c(C)cc(C(=O)COC(=O)CCc2nc3ccccc3c(=O)[nH]2)c1C	.	.	.	30.5	.
COc1ccccc1-c1nc2c(c(SCC(=O)Nc3ccc(C)c(C)c3)n1)Cc1c(CO)cnc(C)c1O2	/	.	.	/	/
CCN(C(=O)Cn1cnc2onc(-c3ccc(F)cc3)c2c1=O)c1cc(C)ccc1C	/	.	.	/	/
O=C(Nc1ccc(Br)cc1)c1cc(S(=O)(=O)N2CCc3ccccc32)ccc1F	/	.	/	/	/
COC(=O)Cc1ccc(NC(=S)N2CCN(c3ccc(OC)cc3)CC2)cc1	.	.	.	.	.
O=C(NCc1ccccc1Cl)C(=O)NCC(c1ccco1)S(=O)(=O)c1cccs1 (stereo unspecified)	/	.	.	/	/
CC(=O)Nc1ccc(C(=O)OCC(=O)c2cccc([N+](=O)[O-])c2)cc1	.	.	.	.	.
COc1ccccc1CN1CCC(CNS(=O)(=O)c2cc(-c3onc(C)c3C)ccc2OC)CC1	.	.	.	33	.
Clc1ccc(-c2c[n+](Cc3ccc(Cl)c(Cl)c3)c3n2CCC3)cc1	/	.	.	40.9	/
COCCCN1C(=O)c2ccc(C(=O)Nc3cccc(OC)c3)cc2C1=O	.	.	.	.	.
CC1(C)Cc2cccc(C(=O)NC3CCN(Cc4ccccc4)CC3)c2O1	.	.	.	73.4	.
O=C(NCc1cccnc1)c1ccc(-c2ccccc2[N+](=O)[O-])o1	.	.	.	85	.
Cc1ccc(S(=O)(=O)N2CCC(C(=O)NCCc3ccccn3)CC2)cc1	.	.	.	43	.
CC1=Nc2ccccc2/C1=C\c1sc(Nc2ccc(C)cc2)nc1O	.	.	.	61.0	.
COc1cc(C(=O)NCCc2ccc(S(=O)(=O)N3CCCC3)cc2)cc(OC)c1OC	.	.	.	58	.
O=C(O)c1cn(-c2ccccc2)nc1-c1cccnc1	.	.	.	.	.
O=c1c2oc3ccccc3c2ncn1Cc1ccc(Br)cc1	/	.	.	/	/
SMILES	D2 PAM-1	D2 PAM-2	D2 ag-1	D2 antagonist	D2 ag-2
CCN(CC)C(=O)Cn1c(SCC(=O)Nc2ccc(F)cc2)nc2ccccc21	/	.	.	/	/
O=C(OCc1c(Cl)cccc1Cl)c1ccccn1	.	.	.	34.7	.
COc1ccc(/C=C/C(=O)N2CCC(c3nc4ccccc4o3)CC2)cc1OC	/	.	.	/	/
COc1ccc(C)cc1NC(=O)Cn1c(=O)ccc2cc(S(=O)(=O)N3CCC(C)CC3)ccc21	/	.	.	/	/
CCOC(=O)CNC(=O)c1sc(NC(=O)/C=C/c2ccccc2)nc1C	.	.	.	33.8	.
CCN(CC)S(=O)(=O)c1ccc(C)c(NC(=O)CN(C)C)c1	.	.	.	.	.
CCOC(=O)N1CCN(Cc2nc(N)nc(Nc3ccc(Cl)cc3)n2)CC1	.	.	.	.	.
CCOC(=O)c1c(CN2CCOCC2)oc2ccc(OC)cc12	.	31	.	.	.
c1ccc(OCCN2CCN(C(c3ccccc3)c3ccccc3)CC2)cc1	.	.	.	46	.
COc1ccc(-c2nc3sc(CCNC(=O)c4cccc(C(F)(F)F)c4)c(C)n3n2)cc1	/	.	.	/	/
COc1ccc(C2/C(=C(/O)c3ccc(S(=O)(=O)N4CCOCC4)cc3)C(=O)C(=O)N2CCN2CCOCC2)cc1 (stereo unspecified)	.	.	.	40	.
CCOc1c(Br)cc(C2CC(=O)Nc3cc4c(cc32)OCO4)cc1OC (stereo unspecified)	/	.	.	/	/
COCCn1c(SCC(=O)Nc2sc(C)c(C)c2C#N)nnc1-c1ccc(OC)cc1	.	.	.	.	.
Cc1nc2ccccc2c(=O)n1CCCO	.	.	.	31.9	.
Cc1cccc(N2CCN(CCCNC(=O)c3ccc(NC(=O)C4=CSCCO4)cc3)CC2C)c1 (stereo unspecified)	.	.	.	36	.
COc1c2ccc(C(=O)NCc3cc(C(F)(F)F)cc(C(F)(F)F)c3)cc2nn1C	.	.	.	41	.
CCCNCC(O)COc1ccccc1C(=O)CCc1ccccc1 (stereo unspecified)	/	/	/	35	/
COc1ccc(-c2nc3cc(NC(=O)c4ccc(C)cc4)ccc3o2)cc1Cl	/	.	/	/	/
O=C(NC1CCN(S(=O)(=O)c2ccc(F)cc2)CC1)c1ccco1	.	.	.	.	.
COc1ccc2nc3oc(C(=O)N4CCN(c5cc(C)ccc5C)CC4)cc3cc2c1	/	.	.	/	/
CCOC(=O)c1cnn(-c2cccc(F)c2)c1C1CCNCC1	/	.	.	/	/
Cc1ccc(Cl)cc1NS(=O)(=O)c1ccc2oc(=O)c3ncn(C)c3c2c1	/	.	/	/	/
OC(COc1ccccc1)CN1CCC(Cc2ccccc2)CC1 (stereo unspecified)	.	.	.	74	.
Cc1cc(C)c(NC(=O)CSCc2c(C)noc2C)c(C)c1	.	.	.	49	.
COCCNC(=O)/C(C#N)=C/c1cc(C(C)C)c(OC)cc1C	.	.	.	.	.
SMILES	D2 PAM-1	D2 PAM-2	D2 ag-1	D2 antagonist	D2 ag-2
Cc1ccc(SCC(=O)OCC(=O)NCc2cccs2)cc1C	.	.	.	.	.
Cc1ccc(NC(=O)CSCC#N)cc1	.	.	.	87.4	.
CCc1nnc(NC(=O)COc2ccc(N(C)S(=O)(=O)c3ccc(C)cc3)cc2)s1	.	.	.	40	.
Cc1ccnc(SCCn2c(N3CCCCC3)nc3c2c(=O)[nH]c(=O)n3C)n1	/	30.8	.	.	/
CC(C)CC(=O)Nc1ccc(C(=O)CN2C(=O)NC3(CCOc4ccccc43)C2=O)cc1 (stereo unspecified)	.	33	.	.	.
O=C(Cc1noc2ccccc12)NNC(=S)Nc1ccccc1	.	/	/	/	.
Cc1ccc(C2c3[nH]c4ccccc4c3CCN2C(=O)Nc2ccc(C)c(C)c2)cc1 (stereo unspecified)	/	.	.	/	/
